Test systems include NCI-H23 lung; NCI-H226 lung; NCI-H322M lung; HOP-62 NSCLC; HOP-92 NSCLC; NCI-H522 lung; A549/ATCC NSCLC; 786-0 renal; COLO 205 colon; DU-145 prostate; K-562 leukemia; MALME-3M melanoma; MDA-MB-231 breast; RXF 393 renal; SF-268 CNS; SF-295 CNS; SF-539 CNS; UACC-257 melanoma; M14 melanoma.
Holding throughout (assay): NCI-60 one-dose screen, 48 h (100 = growth as untreated, 0 = no growth, -100 = all killed)
What all share (conditions): 10 µM unless noted

About 83,000 compounds went through this panel and 20% of them were active in at least one assay; those are over-represented in the sample as a whole.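 Assay: single dose, 48 h. Readout: percent growth (0 = no net growth; negative = cell death). Active: <10.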 Unmarked numbers belong to inactive results. Activity calls are given as the source filed them.

This is an account of results in PubChem BioAssay (NCI).

In the case of `Cc1ccc2c(n1)C(=O)C(Br)=C(CC(C)C)C2=O`, the growth in the test on NCI-H23 lung was 98.6%; in the test with NCI-H226 lung, 97.2%; in the test on NCI-H322M lung it was 96.5%; with HOP-62 NSCLC, 97.1%; in the test on HOP-92 NSCLC it was 80.4%; in the test with NCI-H522 lung, 67.7%. Further, the growth was 90.8% in the test with A549/ATCC NSCLC; 96.3% with 786-0 renal; 78.5% in the test on COLO 205 colon; 109% with DU-145 prostate; 33.8% with K-562 leukemia; 99.7% in the test on MALME-3M melanoma. Moreover, the growth in the test with MDA-MB-231 breast was 91.4%; in the test on RXF 393 renal it was 102%; with SF-268 CNS it was 96.2%; in the test with SF-295 CNS, 102%; in the test on SF-539 CNS, 97.7%; with UACC-257 melanoma, 85.1%. For the same compound, in the test on M14 melanoma, the growth is 102%.

Take `COc1cc2cc(NCc3cccc(Cl)c3)nc(C)c2cc1OC`: the growth was 22.6% with NCI-H23 lung; 35.8% with NCI-H226 lung; 37.4% with NCI-H322M lung; 51.4% in the test with HOP-62 NSCLC; 57.8% in the test on HOP-92 NSCLC; 18.3% in the test on NCI-H522 lung. Further, the growth in the test with A549/ATCC NSCLC was 41.3%; with 786-0 renal, 39.9%; in the test with COLO 205 colon, 31.6%; with DU-145 prostate it was 62.8%; in the test with K-562 leukemia it was 8.28% (active); with MALME-3M melanoma it was 80.6%. Also, the growth was 41.6% in the test on MDA-MB-231 breast; 40.3% with RXF 393 renal; 41.3% in the test on SF-268 CNS; 26.1% in the test on SF-295 CNS; 5.02% (active) with SF-539 CNS; 69.8% in the test with UACC-257 melanoma. In addition, the growth in the test with M14 melanoma is 29.4%.

Turning to `COC(=O)Nc1nc2ccc(S(=O)c3ccccc3)cc2[nH]1` (stereo unspecified), the growth with NCI-H23 lung was 64.4%; with NCI-H226 lung, 92.9%; in the test on NCI-H322M lung, 88%; in the test on HOP-62 NSCLC it was 99.4%; with HOP-92 NSCLC, 75.5%; in the test on NCI-H522 lung, 65.8%. The growth in the test on A549/ATCC NSCLC is 57.7%; in the test with 786-0 renal, 80.4%; in the test with COLO 205 colon it was 67.5%; in the test with DU-145 prostate it was 96.3%; in the test with K-562 leukemia, 29.9%; with MALME-3M melanoma it was 83.7%. In addition, the growth in the test with MDA-MB-231 breast was 68.4%; in the test with RXF 393 renal it was 107%; in the test with SF-268 CNS, 84.8%; with SF-295 CNS it was 58.4%; in the test with SF-539 CNS, 73.6%; in the test on UACC-257 melanoma it was 73.9%. Besides, in the test with M14 melanoma, the growth was 44.5%.

Regarding `CN(C)CCNC(=O)c1cc2c3cc(Cl)ccc3[nH]c2c2ncccc12`, the growth in the test on NCI-H23 lung is 32.5%; with NCI-H226 lung, 25%; with NCI-H322M lung it was 31.4%; in the test with HOP-62 NSCLC, 24.4%; in the test on HOP-92 NSCLC, 2.92% (active); in the test on NCI-H522 lung it was 21.2%. The growth was 9.53% (active) in the test with A549/ATCC NSCLC; 11.4% with 786-0 renal; -17.9% (active) in the test on COLO 205 colon; 7.58% (active) in the test with DU-145 prostate; -25.1% (active) with K-562 leukemia; -29.9% (active) in the test on MALME-3M melanoma. In addition, the growth is 30.3% with MDA-MB-231 breast; 15.5% in the test on RXF 393 renal; 13.5% with SF-268 CNS; 22.1% with SF-295 CNS; 5.06% (active) in the test on SF-539 CNS; 18.4% in the test on UACC-257 melanoma. The growth in the test with M14 melanoma was -81% (active).

Turning to `CN(C)S(=O)(=O)c1cccc(C(=O)Nc2nc(-c3ccc(F)c(F)c3)cs2)c1`, the growth was 45.7% with NCI-H23 lung; 46.7% with NCI-H226 lung; 106% in the test on NCI-H322M lung; 99.5% with HOP-62 NSCLC; 67.1% in the test on HOP-92 NSCLC; 25.2% with NCI-H522 lung. The growth was 60.1% in the test on A549/ATCC NSCLC; 64.9% in the test on 786-0 renal; 103% with COLO 205 colon; 70.7% in the test on DU-145 prostate; 39.4% with K-562 leukemia; 90.9% with MALME-3M melanoma. Also, the growth in the test with MDA-MB-231 breast was 69.4%; in the test on RXF 393 renal, 55.1%; in the test with SF-268 CNS it was 88.9%; with SF-295 CNS it was 49.3%; with SF-539 CNS, 66.4%; in the test on UACC-257 melanoma, 42.5%. For the same compound, the growth in the test on M14 melanoma was 60.8%.

As to `O=C(CN1CCOCC1)Nc1nc(-c2cc3ccccc3oc2=O)cs1`, the growth was 111% in the test on NCI-H23 lung; 88.2% in the test on NCI-H226 lung; 100% with NCI-H322M lung; 96.9% with HOP-62 NSCLC; 90.7% in the test with HOP-92 NSCLC; 98.7% in the test with NCI-H522 lung. Besides, the growth in the test with A549/ATCC NSCLC was 105%; in the test on 786-0 renal, 103%; in the test with COLO 205 colon it was 120%; in the test with DU-145 prostate, 106%; in the test on K-562 leukemia, 96.3%; in the test with MALME-3M melanoma it was 102%. Besides, the growth in the test on MDA-MB-231 breast was 93.6%; in the test on RXF 393 renal it was 109%; in the test on SF-268 CNS it was 90.1%; in the test with SF-295 CNS it was 101%; in the test on SF-539 CNS, 97.6%; with UACC-257 melanoma it was 106%. The growth in the test with M14 melanoma is 101%.

Consider `CCSc1oc(-c2ccccc2)nc1[P+](c1ccccc1)(c1ccccc1)c1ccccc1`, for which the growth was -11.8% (active) in the test on NCI-H23 lung; -2.47% (active) with NCI-H226 lung; -6.18% (active) in the test on NCI-H322M lung; 0.275% (active) with HOP-62 NSCLC; -27.9% (active) with HOP-92 NSCLC; -20.3% (active) in the test on NCI-H522 lung. In addition, the growth was 9.29% (active) in the test on A549/ATCC NSCLC; 13.4% in the test with 786-0 renal; -45.5% (active) with COLO 205 colon; 11.1% with DU-145 prostate; 7.15% (active) in the test with K-562 leukemia; -25% (active) in the test with MALME-3M melanoma. Further, the growth in the test with MDA-MB-231 breast was -12.8% (active); in the test with RXF 393 renal, 0.296% (active); with SF-268 CNS, 14.1%; with SF-295 CNS it was -4.41% (active); with SF-539 CNS, 14.6%; in the test on UACC-257 melanoma, 7.79% (active). The growth with M14 melanoma was 7.57% (active).

For `COC1/C=C/OC2(C)Oc3c(C)c(O)c4c(O)c(c(/C=N/Nc5ccc([N+](=O)[O-])cc5[N+](=O)[O-])c(O)c4c3C2=O)NC(=O)C(C)=C/C=C/C(C)C(O)C(C)C(O)C(C)C(OC(C)=O)C1C` (stereo unspecified), the growth with NCI-H23 lung is 4.25% (active); in the test on NCI-H226 lung, -57.2% (active); with NCI-H322M lung it was 93.9%; in the test on HOP-62 NSCLC, 42.2%; in the test with NCI-H522 lung, -42.5% (active); with A549/ATCC NSCLC, 82.9%. Moreover, the growth was 24.4% with 786-0 renal; 24.9% in the test on COLO 205 colon; 39.4% with DU-145 prostate; 4.82% (active) with K-562 leukemia; 29.2% in the test with MALME-3M melanoma; -7.83% (active) with MDA-MB-231 breast. In addition, the growth with RXF 393 renal is -74.3% (active); with SF-268 CNS, 13.8%; in the test on SF-295 CNS, 81.1%; with SF-539 CNS, -2.39% (active); in the test on UACC-257 melanoma it was 34.6%; in the test on M14 melanoma, 11.4%.
